This is an account of results in the supplement of paper PMC10849652.

Test in all cases: log2 fold change, soluble protein after heating vs DMSO (PISA); higher = thermal stabilisation; K562 lysate, 10 uM; active = over 0.2 and 3.5 SD of the protein, either way, in both replicates (recomputed)
Compound in assay [1]: CS(=O)(=O)CCNCc1ccc(-c2ccc3ncnc(Nc4ccc(OCc5cccc(F)c5)c(Cl)c4)c3c2)o1 [lapatinib]
Put shortly: (§1)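 K562 pellets were dounce-homogenised in PBS pH 7.4 containing 1 mM MgCl2, and the crude extract, at 1 mg/mL protein, was exposed to 10 μM compound for 30 min. Aliquots were heated for 3 min across 48°C-58°C, pooled, brought to 0.5% NP-40 at 4°C and spun at 21,000xg for 90 min, with the supernatant taken as soluble protein. TMTpro 16plex LC-MS/MS with equalised channel sums quantified that protein. Values are log-two fold changes in thermal stability relative to solvent controls, taken from duplicates.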

Compound in assay [2]: CS(=O)(=O)N1CCN(Cc2cc3nc(-c4cccc5[nH]ncc45)nc(N4CCOCC4)c3s2)CC1 [pictilisib]
An outline of the steps:
as §1

Compound in assay [3]: C[C@H](C1=CC=C(C=C1)C(=O)NC2=C3C=CNC3=NC=C2)N
Put shortly: as §1

Compound in assay [4]: C[C@H](Nc1ncnc2nc[nH]c12)c1cc2cccc(Cl)c2c(=O)n1-c1ccccc1 [duvelisib]
An outline of the steps: as §1

Compound in assay [5]: Cc1cc(Nc2cc(CN3CCOCC3)c3nc(C)c(Cc4ccc(Cl)cc4F)n3n2)n[nH]1 [gandotinib]
Put shortly: as §1

Compound in assay [6]: Cc1ccc(NC(=O)c2ccc(CN3CC[C@H](N(C)C)C3)c(C(F)(F)F)c2)cc1Nc1nccc(-c2cncnc2)n1 [bafetinib]
Put shortly: as §1

Compound in assay [7]: Cc1cccc(CC(=O)N2CCc3c2ccc(-c2cn(C)c4ncnc(N)c24)c3F)n1
Put shortly: as §1

Compound in assay [8]: Cc1cn(-c2cc(NC(=O)c3ccc(C)c(Nc4nccc(-c5cccnc5)n4)c3)cc(C(F)(F)F)c2)cn1 [nilotinib]
An outline of the steps: as §1

Compound in assay [9]: Cc1nc(Nc2n[nH]c3c2CN(C(=O)N[C@H](CN(C)C)c2ccccc2)C3(C)C)c2sccc2n1
Put shortly: as §1

Compound in assay [10]: Cc1nc(Nc2ncc(C(=O)Nc3c(C)cccc3Cl)s2)cc(N2CCN(CCO)CC2)n1 [dasatinib]
An outline of the steps: as §1

Compound in assay [11]: Cc1ncc(-c2ccnc(Nc3ccc(S(C)(=O)=O)cc3)n2)n1C(C)C
Put shortly: as §1

Compound in assay [12]: Cn1cc(-c2ccc3c(c2)CCN3C(=O)Cc2cccc(C(F)(F)F)c2)c2c(N)ncnc21
Put shortly: as §1

Compound in assay [13]: Cn1cncc1[C@@](N)(c1ccc(Cl)cc1)c1ccc2c(c1)c(-c1cccc(Cl)c1)cc(=O)n2C [tipifarnib]
An outline of the steps: as §1

Compound in assay [14]: NC(=O)c1cnc(N[C@@H]2CCCC[C@@H]2N)nc1Nc1cccc(-n2nccn2)c1
Put shortly:
as §1

Compound in assay [15]: NC1(c2ccc(-c3nc4ccn5c(=O)[nH]nc5c4cc3-c3ccccc3)cc2)CCC1
An outline of the steps:
as §1

Compound in assay [16]: C[C@@H](Oc1cc(-c2cnn(C3CCNCC3)c2)cnc1N)c1c(Cl)ccc(F)c1Cl [crizotinib]
An outline of the steps: as §1

Compound in assay [17]: Cc1ccc(-n2nc(C(C)(C)C)cc2NC(=O)Nc2ccc(OCCN3CCOCC3)c3ccccc23)cc1 [doramapimod]
An outline of the steps:
as §1

Compound in assay [18]: Cn1cc(CNCC2CCN(c3ncc(C(=O)NO)cn3)CC2)c2ccccc21 [quisinostat]
Put shortly:
as §1

Compound in assay [19]: NC(=O)Nc1cc(-c2cccc(F)c2)sc1C(=O)N[C@H]1CCCNC1
Put shortly:
as §1

Targets with a hit are over-represented here; the source holds about 8,800 in all. About 0.5% of all pairs of compound and target were hits. Unmarked numbers belong to inactive results.

Chain of UniProt P19793 (P19793 whole entry, looked up): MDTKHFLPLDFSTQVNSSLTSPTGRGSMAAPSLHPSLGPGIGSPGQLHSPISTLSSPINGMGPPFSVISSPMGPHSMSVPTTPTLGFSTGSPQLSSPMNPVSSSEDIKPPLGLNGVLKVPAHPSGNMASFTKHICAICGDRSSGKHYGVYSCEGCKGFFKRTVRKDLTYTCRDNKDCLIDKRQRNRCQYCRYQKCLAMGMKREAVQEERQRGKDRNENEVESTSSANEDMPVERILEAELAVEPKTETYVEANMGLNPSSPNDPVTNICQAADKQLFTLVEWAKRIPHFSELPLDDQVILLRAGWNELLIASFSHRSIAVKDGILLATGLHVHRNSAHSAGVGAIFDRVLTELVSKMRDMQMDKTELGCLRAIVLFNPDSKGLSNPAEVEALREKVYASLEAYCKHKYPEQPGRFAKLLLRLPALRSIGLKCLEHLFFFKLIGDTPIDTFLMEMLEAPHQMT
Chain of UniProt Q9Y6D0 (Q9Y6D0 whole entry, looked up): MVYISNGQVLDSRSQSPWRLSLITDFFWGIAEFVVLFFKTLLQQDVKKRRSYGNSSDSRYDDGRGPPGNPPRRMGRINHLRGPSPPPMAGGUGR
Chain of UniProt Q96K19 (Q96K19 whole entry, looked up): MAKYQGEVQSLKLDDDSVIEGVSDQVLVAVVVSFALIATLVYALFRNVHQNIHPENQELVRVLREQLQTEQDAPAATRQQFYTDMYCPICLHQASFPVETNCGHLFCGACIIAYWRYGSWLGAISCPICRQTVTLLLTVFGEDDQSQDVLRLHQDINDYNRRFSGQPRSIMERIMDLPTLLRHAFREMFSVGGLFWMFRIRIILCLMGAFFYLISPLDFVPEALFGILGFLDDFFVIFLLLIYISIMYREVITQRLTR
Chain of UniProt Q9BWF3 (Q9BWF3 whole entry, looked up): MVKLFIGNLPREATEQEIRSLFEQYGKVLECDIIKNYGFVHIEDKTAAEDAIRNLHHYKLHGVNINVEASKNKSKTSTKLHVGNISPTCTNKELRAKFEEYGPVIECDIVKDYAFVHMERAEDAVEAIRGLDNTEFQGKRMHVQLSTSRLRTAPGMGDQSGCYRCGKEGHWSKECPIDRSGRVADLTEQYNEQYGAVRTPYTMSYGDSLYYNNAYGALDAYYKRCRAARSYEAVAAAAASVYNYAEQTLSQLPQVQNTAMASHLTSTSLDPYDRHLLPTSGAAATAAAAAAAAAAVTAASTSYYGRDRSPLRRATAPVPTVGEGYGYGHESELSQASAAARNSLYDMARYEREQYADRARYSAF

As to RNF170 (UniProt Q96K19), the log2 fold change is -0.011 in assay [1]; -0.332 in [2]; -0.042 in assay [3]; -0.229 in [4]; -0.198 in assay [5]; 0.024 in assay [6]. The log2 fold change in [7] is 1.2 (active); in assay [8] it was -0.04; in [9], 0; in assay [10], -0.008; in [11], 0.043; in [12] it was -0.028. The values for the log2 fold change in assay [13], in [14] and in assay [15] were -0.3, -0.07 and 0.073, respectively.

As for SELENOK (UniProt Q9Y6D0), the log2 fold change is -0.065 in [1]; -0.048 in assay [2]; -0.543 (active) in assay [3]; 0.082 in assay [4]; 0.52 (active) in assay [5]; -0.027 in assay [6]. The log2 fold change in assay [7] is 0.542 (active); in [8], -0.009; in [9], -0.032; in [10], 0.082; in assay [11], 0.064; in assay [12], -0.032. For the same target, the log2 fold change was -0.077 in assay [13] and 0.001 in assay [14].

For RXRA (UniProt P19793), the log2 fold change in assay [1] was -0.045; in assay [16] it was -0.062; in assay [3], -0.041; in assay [4], 0; in assay [5] it was -0.047; in assay [17], 0.019. Besides, the log2 fold change in assay [7] is 0.126; in assay [8], 0.164; in assay [9] it was -0.053; in [10], -0.112; in assay [11] it was 0.119; in [12], -0.024. In addition, the log2 fold change in assay [18] was -0.028; in assay [13], 0.011; in assay [19], 0.027; in assay [14], 0.024; in [15], -0.014.

In the case of RBM4 isoform 3 (UniProt Q9BWF3), the log2 fold change was 0.114 in [16], 0.016 in [17], -0.094 in assay [18] and 0.06 in assay [19].

On to RNASEH2B, A0A1B0GUE7, for which the log2 fold change was -0.128 in [1]; -0.01 in assay [8]; 0.037 in [9]; 0.211 in [11]; 0.067 in assay [13]; 0.035 in [14].
